# PubChem BioAssay (EPA / NIEHS)
# Values joined by “and” are separate entries in the source; they are usually repeats but may differ in a detail not shown here. Equal entries are not always repeated. Inconclusive results are not listed. More than one record can exist for a structure, and the calls need not agree. Active and inactive are the calls of the source. How the source made its calls, unless noted: active means hit-call score of the fitted dose curve at least 0.9, where 1 is the maximum; inconclusive means response in the unintended direction; inactive means score below 0.9.
# Assays:
# SERPINA7 (gene 6906) = experiment: CCTE_GLTED_hTBG: CCTE's human Thyroxine-binding Globulin (TBG) Inhibition Assay, Great Lakes Toxicology and Ecology Division (GLTED) Lab (AID 2284343);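 further: active chemicals lower fluorescence versus DMSO baseline by displacing probe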
# Outline: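 hTBG + test chem, 2 h; ANSA probe displacement; fluorescence readout ex380/em475; DMSO = neg ctrl/baseline; cell-free.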
# SRD5A2 (gene 6716) = experiment: CCTE_Deisenroth_5AR_NBTE_ratio: CCTE's 5alpha-reductase NanoBRET Target Engagement Assay - Ratio, Deisenroth Lab (AID 2284322; active means hit-call score of the fitted dose curve at least 0.9, where 1 is the maximum; inactive means score below 0.9); settings: actives raise or lower the signal
# Outline: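 HEK293T transiently expressing SRD5A2-NanoLuc; cells exposed to chemical (8-point, 10 nM - 29.9 uM) for 5 h total, testosterone tracer added for final 2 h. NanoBRET acceptor/donor ratio (650/460 nm), bidirectional fit vs DMSO.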
# [1] = VALA_TUBHUV_Antagonist_TubuleLength: VALA Sciences human Umbilical Vein Endothelial Tubule Formation (TUBHUV) Antagonism Assay (AID 2284325)
# Outline: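 HUVEC–HDF co-culture (1:3) pre-grown 3 days with 10 ng/ml VEGF, then 3 days with compound plus VEGF. Fixed, nuclear and CD31 stained; total tubule length by imaging versus 0.1% DMSO; suramin 100 uM positive control.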
# [2] = VALA_MIGHUV1_ScratchOnly_WoundArea: VALA Sciences human Umbilical Vein Endothelial Cell Migration (MIGHUV) Assay, Area of Scratch Wound Inhibited Recovery (AID 2284336)
# Outline: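 HUVEC monolayers (9000 cells/well) were scratched after 24 h, dosed within 30 min (six concentrations, triplicate, 0.1% DMSO), allowed 24 h recovery, then fixed. Hoechst-stained nuclei in the wound imaged; cytochalasin D as reference.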
# [3] = VALA_TUBHUV_Agonist_TubuleLength: VALA Sciences human Umbilical Vein Endothelial Tubule Formation (TUBHUV) Agonism Assay (AID 2284337)
# Outline: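 HUVEC co-cultured with fibroblasts (1:3) 3 days in 10 ng/ml VEGF, then 3 days with compound plus VEGF; 0.1 % DMSO neutral control. Fixed, nuclear and CD31 stained; tubule length by fluorescence imaging.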
# [4] = VALA_TUBIPS_Agonist_CellCount: Viability Assessment in the VALA Sciences human iPS-derived Endothelial Tubule Formation (TUBIPS) Agonism Assay (AID 2284338)
# [5] = CCTE_Mundy_HCI_iCellGluta_NOG_NeuronCount: CCTE's Neurite Outgrowth Assay in iCellGluta cells for Neuron Count, Mundy Lab (AID 2284340);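 further: cells fixed about 48 h after compound addition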
# Outline: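 Neuron count read by automated high-content imaging of Hoechst 33342 and betaIII-tubulin/Alexa Fluor-488 labelling in human iPSC glutamatergic neurons. Activity fitted relative to DMSO.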
# [6] = CCTE_Mundy_HCI_iCellGluta_NOG_NeuriteCount: CCTE's Neurite Outgrowth Assay in iCellGluta cells for Neurite Count, Mundy Lab (AID 2284342);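 further: chemical exposure about 48 hours starting 2 hours after plating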
# [7] = Tanguay_ZF_120hpf_MO24: Oregon State University Tanguay Lab 24 Hour Post-fertilization zebrafish Assay for Mortality (AID 2284389; active means hit-call score of the fitted dose curve at least 0.9, where 1 is the maximum; inactive means score below 0.9)
# Outline: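 Dechorionated wild-type zebrafish embryos, 1 per well, statically exposed from 6 hpf at 28C, 0.64% DMSO final. Mortality scored as binary present/absent at 24 hpf by brightfield microscopy, relative to DMSO.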
# [8] = Tanguay_ZF_120hpf_DP24: Oregon State University Tanguay Lab 24 Hour Post-fertilization zebrafish Assay for Delayed Development (AID 2284390; active means hit-call score of the fitted dose curve at least 0.9, where 1 is the maximum; inactive means score below 0.9)
# Outline: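 Dechorionated 5D wild-type zebrafish embryos exposed statically from 6 hpf, one per well, 0.64% DMSO final, 28 C, sealed and dark. Developmental progression scored at 24 hpf by brightfield as binary present/absent; dead embryos excluded.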
# [9] = VALA_TUBIPS_Antagonist_CellCount: Viability Assessment in the VALA Sciences human iPS-derived Endothelial Tubule Formation (TUBIPS) Antagonism Assay (AID 2284335)
# [10] = TAMU_PeakParms_SingleDonor1434_Asystole: Texas A&M University (TAMU) 1.5-hr Human Induced Pluripotent Stem Cell (iPSC)-derived Cardiomyocytes Calcium (Ca+2) Flux Assay for Cardiotoxicity: Asystole (quiescence of beating) (AID 2284328)
# Outline: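 Average Ca2+-flux peak frequency (beats/s) was recorded in single-donor iPSC-derived cardiomyocytes after 90 min exposure (0.2–100 uM final, 0.5% DMSO). Asystole POD set as EC95 against DMSO, no preprocessing.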
# [11] = system: Brachyury (BRA) Protein Expression, Deisenroth Lab, TBXT (gene 6862); experiment: CCTE_Deisenroth_DEVTOX-GLR_legacy_Bra: (Legacy) CCTE's DevTox GLR-Endo Assay Evaluation of Brachyury (BRA) Protein Expression, Deisenroth Lab (AID 2284329; active means hit-call score of the fitted dose curve at least 0.9, where 1 is the maximum; inactive means score below 0.9)
# Outline: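 Human pluripotent RUES2-GLR line was exposed twice during 48 h differentiation to a 10-point series, 1 nM - 200 uM. Fraction of Bra-positive cells was scored by imaging against pluripotent baseline and fitted after 0.2% DMSO subtraction.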
# [12] = CCTE_Deisenroth_DEVTOX-GLR_legacy_CellCount: (Legacy) Viability Assessment in CCTE's DevTox GLR-Endo Assay, Deisenroth Lab (AID 2284331; active means hit-call score of the fitted dose curve at least 0.9, where 1 is the maximum; inactive means score below 0.9); settings: actives raise or lower the signal
# Outline: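 Human pluripotent RUES2-GLR cells differentiated 48 h with two 24-h-interval exposures, 10-point 1 nM–200 uM series, 0.2% DMSO. Fixed nuclei counted by high-content imaging (5 fields/well); bidirectional fit vs DMSO, n≥4.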
# [13] = system: SRY-box transcription factor 17 (SOX17) Protein Expression, Deisenroth Lab, SOX17 (gene 64321); experiment: CCTE_Deisenroth_DEVTOX-GLR_legacy_Sox17: (Legacy) CCTE's DevTox GLR-Endo Assay Evaluation of SRY-box transcription factor 17 (SOX17) Protein Expression, Deisenroth Lab (AID 2284341; active means hit-call score of the fitted dose curve at least 0.9, where 1 is the maximum; inactive means score below 0.9); settings: actives raise or lower the signal
# Outline: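 RUES2-GLR human pluripotent cells differentiated toward endoderm for 48 h, dosed twice at 24 h intervals (1 nM–200 uM, 10 points). Imaging gives % SOX17+ cells (intensity >5x BMAD above pluripotent control median); bidirectional fit versus 0.2% DMSO.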
# [14] = system: SRY-box transcription factor 2 (SOX2) Protein Expression, Deisenroth Lab, SOX2 (gene 6657); experiment: CCTE_Deisenroth_DEVTOX-GLR_legacy_Sox2: (Legacy) CCTE's DevTox GLR-Endo Assay Evaluation of SRY-box transcription factor 2 (SOX2) Protein Expression, Deisenroth Lab (AID 2284346; active means hit-call score of the fitted dose curve at least 0.9, where 1 is the maximum; inactive means score below 0.9)
# Outline: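 hPSC RUES2-GLR, 384-well; 24 h seed → 48 h endoderm differentiation, 2 doses q24h, 1 nM–200 uM. Fix, nuclear dye, 5 fields/well. Sox2+ cells/cell count; cell positive if >5x BMAD over endoderm ctrl; gain direction vs DMSO.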
# [15] = IUF_NPC1_cytotoxicity_72hr: Cytotoxicity Assessment at 72 hours in the Leibniz Research Institute for Environmental Medicine (IUF) Neural Progenitor Cell Proliferation Assay (NPC1) (AID 2284332);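 further: rising LDH signal means more cytotoxicity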
# Outline: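 Spheres of primary human neural progenitors are plated one per well on day 0 in growth-factor medium and dosed at once. After three days at 37C, supernatant LDH is measured fluorimetrically via resazurin reduction.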
# [16] = CCTE_Deisenroth_H295R-HTRF_384WELL_ESTRADIOL: CCTE's H295R-HTRF Assay Evaluation of Estradiol Concentration, Deisenroth Lab (AID 2284361; active means hit-call score of the fitted dose curve at least 0.9, where 1 is the maximum; inactive means score below 0.9); settings: actives raise or lower the signal
# Outline: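 H295R cells exposed 48 h to chemicals at 0.001 - 100 uM final (nine points, triplicate); estradiol in conditioned medium measured by HTRF immunoassay, fitted bidirectionally versus DMSO. Viability by CellTiter-Glo on same plates.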
# [17] = CCTE_Deisenroth_H295R-HTRF_384WELL_TESTOSTERONE: CCTE's H295R-HTRF Assay Evaluation of Testosterone Concentration, Deisenroth Lab (AID 2284373; active means hit-call score of the fitted dose curve at least 0.9, where 1 is the maximum; inactive means score below 0.9); settings: actives raise or lower the signal
# Outline: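 H295R cells were acclimated 24 h, then exposed 48 h to nine concentrations (0.001–100 uM final) in technical triplicate, n=5. Testosterone in conditioned medium was measured by HTRF (em 620/665 nm). Fitting was bidirectional versus DMSO; CellTiter-Glo viability ran on the same plates.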
# [18] = CCTE_Deisenroth_H295R-HTRF_384WELL_CTOX: Cytotoxicity Assessment in CCTE's H295R-HTRF Assay, Deisenroth Lab (AID 2284380)
# Outline: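 H295R adrenocortical carcinoma cells plated 24 h, then exposed 48 h to nine-point series 0.001–100 uM final, triplicate, n=5. ATP measured by CellTiter-Glo 2.0 luminescence on same plates after medium collection; loss versus DMSO.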
smiles,measurement,setting,value
COc1ccc([N+](=O)[O-])cc1N,AC50,SERPINA7 (gene 6906),50 µM (active)
COCC(C)O (stereo not drawn),outcome,SRD5A2 (gene 6716),inactive
O=C(O)Cc1cc(I)c(Oc2cc(I)c(O)c(I)c2)c(I)c1,outcome,[1],inactive
same,outcome,[2],inactive
same,outcome,[3],inactive
same,outcome,[4],inactive
same,AC50,SERPINA7 (gene 6906),0.0197 µM (active)
OCCC(F)(F)C(F)(F)C(F)(F)C(F)(F)C(F)(F)C(F)(F)F,outcome,[5],inactive
same,outcome,[6],inactive
same,outcome,[7],inactive
same,outcome,[8],inactive
NC(=O)N1C(=O)C(C(=O)c2cc(Cl)cs2)c2cc(F)c(Cl)cc21 (stereo not drawn),AC50,SERPINA7 (gene 6906),7.27 µM (active)
O=C(O)c1ccccc1C(c1ccc(O)cc1)c1ccc(O)cc1,AC50,SERPINA7 (gene 6906),49.9 µM (active)
CCCCCCCCCCCCc1ccccc1S(=O)(=O)O,outcome,[9],inactive
same,outcome,[2],inactive
same,AC50,[3],15.6 µM (active)
same,AC50,[4],1.5 µM (active)
same,AC50,SERPINA7 (gene 6906),4.89 µM (active)
c1ccc2cc3c(ccc4ccccc43)cc2c1,outcome,[10],inactive
CC[C@H](C)[C@@H](C(=O)O)n1sc2ccccc2c1=O,AC50,SERPINA7 (gene 6906),18.2 µM (active)
CCN(CC)CCNc1ccc(CNC=O)c2sc3ccc(OC)cc3c(=O)c12,outcome,SRD5A2 (gene 6716),inactive
CCCCCCCCCCCCCC[N+](C)(C)C,AC50,SRD5A2 (gene 6716),75.1 µM (active)
c1ccc2c(c1)Cc1ccccc1-2,outcome,[10],inactive
CCCCCCCCOC(=O)CCCCCCCCC(=O)OCCCCCCCC,outcome,SRD5A2 (gene 6716),inactive
C=C(C)C(=O)OCCC(F)(F)C(F)(F)C(F)(F)C(F)(F)C(F)(F)C(F)(F)F,outcome,[5],inactive
same,outcome,[6],inactive
same,outcome,[7],inactive
same,outcome,[8],inactive
CC(C)(C)CC(C)(C)c1ccc(O)c(-n2nc3ccccc3n2)c1,AC50,SERPINA7 (gene 6906),16.3 µM (active)
CC(O)CO (stereo not drawn),outcome,[11],inactive
same,outcome,[12],inactive
same,outcome,[13],inactive
same,outcome,[14],inactive
CCOC(=O)CC(O)(CC(=O)OCC)C(=O)OCC,outcome,SRD5A2 (gene 6716),inactive
C[C@@H]1C[C@H]2[C@@H]3CCC4=CC(=O)C=C[C@]4(C)[C@@]3(F)[C@@H](O)C[C@]2(C)[C@@]1(O)C(=O)COP(=O)(O)O,outcome,[11],inactive
same,outcome,[12],inactive
same,outcome,[13],inactive
same,outcome,[14],inactive
Cc1cc(C)c(O)c(C)c1,outcome,SERPINA7 (gene 6906),inactive
OCCC(F)(F)C(F)(F)C(F)(F)C(F)(F)C(F)(F)C(F)(F)C(F)(F)C(F)(F)F,outcome,[6],inactive
same,outcome,[7],inactive
same,outcome,[8],inactive
ClC1=C(Cl)C(Cl)(Cl)C(Cl)=C1Cl,AC50,SERPINA7 (gene 6906),23.9 µM (active)
CC[C@H](c1ccc(O)cc1)[C@@H](CC)c1ccc(O)cc1,AC50,SERPINA7 (gene 6906),8.97 µM (active)
CC1=C(/C=C/C(C)=C/C=C/C(C)=C/C(=O)O)C(C)(C)CCC1,AC50,[11],11.7 µM (active)
same,AC50,[12],4.44 µM (active)
same,outcome,[15],inactive
same,AC50,[13],0.109 µM (active)
same,AC50,[14],82.8 µM (active)
c1ccc2c(c1)ccc1ccccc12,outcome,[10],inactive
COCC(C)OCC(C)O (stereo not drawn),outcome,SRD5A2 (gene 6716),inactive
CC#C[C@]1(O)CC[C@H]2[C@@H]3CCC4=CC(=O)CCC4=C3[C@@H](c3ccc(N(C)C)cc3)C[C@@]21C,outcome,[10],inactive
same,outcome,[15],inactive
same,AC50,[5],27.3 µM (active)
same,outcome,[5],inactive
same,AC50,[6],58.9 µM (active)
same,outcome,[6],inactive
same,outcome,[16],inactive
same,outcome,[17],inactive
same,outcome,[18],inactive
O=C1OC2(c3ccccc31)c1cc(Br)c(O)c(Br)c1Oc1c2cc(Br)c(O)c1Br,AC50,SRD5A2 (gene 6716),7.55 µM (active)
O=[N+]([O-])c1ccc(O)cc1,AC50,SRD5A2 (gene 6716),71.2 µM (active)
same,AC50,SERPINA7 (gene 6906),33.3 µM (active) and 47.2 µM (active)
